POLI inh – inhibitors of human DNA polymerase iota; Pol iota fluorescent replication assay, 10 min; Potency, µM (titrated, usually from 115 µM), without a hit: at the top dose activity, negative = inhibition, actives largely listed as inhibitors; 1% of 390,000 active
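Fluorescent replication assay read twice, at 0 min and 10 min after adding 50 nM (final) substrate. Enzyme (10 nM) and compounds were first incubated 15 min at room temperature; enzyme-free buffer wells were negative controls.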
FEN1 inhibitor – human FEN1 inhibition; 0.35% of 390,000 active; Recombinant FEN1 flap cleavage, fluorescence, 15 min; Potency, µM (highest dose often 114 µM), without a hit: top-dose activity change, negative = inhibition, usual class: inhibitors; AID 588795; further: on the % scale 0 is the no-effect control and ±100 the full control effect; nearly all actives have a fitted effect of over 65% in size
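In this screen, 50 nM flap DNA substrate was added to 10 nM FEN1 pretreated with compound for 15 min at room temperature; cleavage was followed with reads at 0 and 15 min, and Hill fitting gave concentration–response parameters.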
POLB inh – inhibitors of human DNA polymerase beta; Pol beta primer extension/strand displacement, fluorescence kinetic; AID 485314; 1.3% of 340,000 active; P06746; Potency, µM (series often up to 114 µM), without a hit: at the top dose activity change, negative = inhibition, hits mostly inhibitors; further: on the % scale 0 is the no-effect control and ±100 the full control effect
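Curves were derived by four-parameter Hill fits of normalized qHTS data. The kinetic fluorescent primer-extension read was taken at 0 and 10 min after 50 nM substrate, following a 15 min room-temperature preincubation of 10 nM enzyme with compounds.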
WRN helicase inh – blocks human WRN helicase. Q14191. WRN helicase unwinding, fluorescent forked duplex, kinetic. Potency, µM (top dose mostly 114 µM), for the others: top-dose activity change, negative = inhibition, most hits filed as inhibitors. 0.46% of 360,000 active. AID 651768; further: on the % scale 0 is the no-effect control and ±100 the full control effect; nearly all actives have a fitted effect of over 55% in size
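Primary qHTS, 1536-well format. 20 nM WRN + compound, 15 min RT; start with 100 nM forked fluorophore/quencher duplex, 2 mM ATP (final); kinetic read ex 525/em 598 nm.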
Pol kappa inh – DNA polymerase kappa (human) inhibition; Q9UBT6; 0.53% of 400,000 active; Potency, µM (top dose mostly 107 µM), without a hit: at the top dose activity, negative = inhibition, most hits filed as inhibitors; purified Pol kappa, fluorescent DNA synthesis assay, 10 min; further: on the % scale 0 is the no-effect control and ±100 the full control effect
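Activity was followed as the change in fluorescence between reads at 0 and 10 min after starting the reaction with 50 nM substrate. Beforehand, 10 nM polymerase had been preincubated with compound for 15 min at room temperature.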
Pol eta inh – DNA polymerase eta (human) inhibition; recombinant Pol eta, fluorescent DNA replication assay; Potency, µM (highest dose often 114 µM), for the others: top-dose activity change, negative = inhibition, hits mostly inhibitors; 1.2% of 390,000 active; Q9Y253; further: on the % scale 0 is the no-effect control and ±100 the full control effect
Target sequence (Q9Y253 whole entry, looked up): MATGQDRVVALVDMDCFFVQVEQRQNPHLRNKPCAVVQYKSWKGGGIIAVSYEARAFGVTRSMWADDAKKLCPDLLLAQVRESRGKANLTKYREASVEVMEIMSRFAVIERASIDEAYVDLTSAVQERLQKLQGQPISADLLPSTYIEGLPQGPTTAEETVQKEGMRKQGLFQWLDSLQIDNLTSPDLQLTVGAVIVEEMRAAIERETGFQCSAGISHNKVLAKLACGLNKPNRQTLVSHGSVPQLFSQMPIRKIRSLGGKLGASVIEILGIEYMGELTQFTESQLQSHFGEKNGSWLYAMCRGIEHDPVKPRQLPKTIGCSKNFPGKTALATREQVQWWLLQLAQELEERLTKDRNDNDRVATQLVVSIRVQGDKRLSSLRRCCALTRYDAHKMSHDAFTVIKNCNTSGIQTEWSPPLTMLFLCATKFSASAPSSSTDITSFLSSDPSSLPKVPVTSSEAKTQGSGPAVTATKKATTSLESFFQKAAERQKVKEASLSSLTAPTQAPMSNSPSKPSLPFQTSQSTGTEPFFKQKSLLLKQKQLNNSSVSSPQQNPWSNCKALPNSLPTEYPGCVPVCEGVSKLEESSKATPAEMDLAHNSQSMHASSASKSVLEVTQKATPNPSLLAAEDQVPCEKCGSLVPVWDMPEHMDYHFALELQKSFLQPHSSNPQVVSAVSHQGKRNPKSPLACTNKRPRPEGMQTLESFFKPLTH
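Fluorescent replication assay: 50 nM final substrate added after a 15 min room-temperature compound preincubation with 10 nM enzyme. Signal taken at 0 min and again at 10 min.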
* hit, by the source's call; [ ] = another dose, or the depositor's remark. Hits are enriched below; roughly 2.4% of the tested compounds scored in any of these assays. The call rests on the fitted dose curve; in most records, active means well fitted curve in the direction sought with a large enough effect; inconclusive means small, poorly fitted or top-dose-only effect, or another doubt; inactive means no such curve, though single readings can be large; an effect the other way counts as inactive or inconclusive. Potency means the concentration at half of the fitted maximal effect.

Screening N#Cc1ccc(CSc2nnc(NC(=O)c3ccc4ncsc4c3)s2)cc1 returned POLI inh inconclusive, FEN1 inhibitor -11.7%, POLB inh 16.5%, WRN helicase inh inconclusive, Pol kappa inh -6.5% and Pol eta inh 31.6µM*.
`CC(C)c1ccc(NC(=O)C2CCCN(S(=O)(=O)c3cccc4nsnc34)C2)cc1` (configuration not stated) gave POLI inh -17.5%, FEN1 inhibitor -11.4%, POLB inh 41.0%, Pol kappa inh 2.8% and Pol eta inh -1.4%.
Screening COc1ccc(O)c(/C=N/NC(=O)c2cccc(N3CCCC3=O)c2)c1 returned POLI inh inconclusive, FEN1 inhibitor -1.0%, POLB inh 17.5%, WRN helicase inh 4.4%, Pol kappa inh 0.4% and Pol eta inh -9.3%.
Screening O=C(C[n+]1ccnc2ccccc21)c1ccc(Br)cc1 returned POLI inh 46.5%, FEN1 inhibitor 0.2% and Pol kappa inh 7.9%.
For CCCN1CNc2c(c(=O)[nH]c(=S)n2CCc2ccc(C)c(C)c2)C1 the results were POLI inh -4.3%, FEN1 inhibitor -10.4% and Pol kappa inh -0.3%.
COc1cccc(Cn2c(=O)c(-c3ccc(Cl)cc3)nc3cncnc32)c1 was read as Pol kappa inh -0.8%[60.1 µM].
`N=C1C(c2nc3ccccc3s2)=C(O)CN1NC(=O)c1ccco1` gave POLI inh inconclusive, FEN1 inhibitor -7.5%, POLB inh 25.1µM*, WRN helicase inh -13.9%, Pol kappa inh -34.6% and Pol eta inh -4.0%.
Cc1ccnc(NS(=O)(=O)c2ccc(NC(=O)Cc3ccc(F)cc3)cc2)n1 was read as POLI inh 4.8%, FEN1 inhibitor -2.7%, POLB inh 5.9%, WRN helicase inh 2.2%, Pol kappa inh 7.1% and Pol eta inh 4.7%.
NC(=O)c1ccsc1NC(=O)COC(=O)c1ccccc1F was read as POLI inh 79.4µM*, FEN1 inhibitor 10.3%, WRN helicase inh 5.6%, Pol kappa inh -2.7% and Pol eta inh -6.7%.
`Oc1cc2cc(-c3csc(-c4ccc(F)cc4)n3)ccc2[nH]1` gave POLI inh 3.7%, FEN1 inhibitor 2.9% and Pol kappa inh -24.8%.
Screening Cc1cccc(-n2c(O)c(C=Nc3ccccc3O)c3ccccc3c2=O)n1 returned POLI inh inconclusive, FEN1 inhibitor inconclusive, POLB inh -32.4%, WRN helicase inh inconclusive, Pol kappa inh inconclusive and Pol eta inh 44.7µM*.
Screening Cc1ccc(S(=O)(=O)NCC(=O)N(CC(=O)NCc2ccco2)Cc2ccco2)cc1 returned POLI inh inconclusive, FEN1 inhibitor -2.3%, POLB inh 1.3%, WRN helicase inh -7.5%[11.6 µM], Pol kappa inh inconclusive and Pol eta inh 56.2µM*.
For COc1cc(NC(=O)CSc2ncc(S(=O)(=O)c3ccc(Br)cc3)c(=O)[nH]2)cc(OC)c1 the results were POLI inh inconclusive, FEN1 inhibitor 8.7%, POLB inh 50.1µM*, Pol kappa inh -16.5% and Pol eta inh inconclusive.
CCSc1nc(O)cc(=O)[nH]1 was read as POLI inh -25.8%, FEN1 inhibitor 18.4%, POLB inh 46.8%, WRN helicase inh 0.3%, Pol kappa inh -4.2% and Pol eta inh inconclusive.
Screening CCOc1ccc(-n2c(C)cc(/C=C3/C(=N)N4C(=NC3=O)SN=C4S(C)(=O)=O)c2C)cc1 returned POLI inh 7.1%, FEN1 inhibitor 0.3%, POLB inh inconclusive, WRN helicase inh -12.5%, Pol kappa inh -17.6% and Pol eta inh 39.8µM*.
For O=C(COCc1cc(-c2ccc3c(c2)OCO3)on1)N1CCN(c2ccc(F)cc2)CC1 the results were POLI inh 79.4µM*, FEN1 inhibitor 3.9%, POLB inh 13.0%, WRN helicase inh 0.3%, Pol kappa inh -0.7% and Pol eta inh -3.5%.
COc1cccc(CNC(=O)Cc2ccc(NC(=O)C3=C(C)OCCS3)cc2)c1 was read as POLI inh inconclusive, FEN1 inhibitor -8.8%, POLB inh 22.4µM*, WRN helicase inh -16.0%, Pol kappa inh inconclusive and Pol eta inh inconclusive.
CCOc1ccc(NC(=O)Nc2ccc3c(c2)CCC3)cc1 was read as POLI inh 31.2%, FEN1 inhibitor -1.0%, POLB inh 25.1µM*, WRN helicase inh 1.2%, Pol kappa inh 9.6% and Pol eta inh -10.8%.
For CC(=O)Nc1ccccc1O the results were POLI inh 17.5%, FEN1 inhibitor 1.6%, POLB inh 5.5%, WRN helicase inh 1.5%, Pol kappa inh -7.9% and Pol eta inh -16.9%.
For Nc1cc2nc3ccccc3oc-2cc1=O the results were POLI inh 20µM*, FEN1 inhibitor inconclusive, POLB inh 25.1µM*, WRN helicase inh -0.7%[11.6 µM], Pol kappa inh 44.7µM* and Pol eta inh inconclusive.
CC[C@@H](C)[C@H](NS(=O)(=O)c1cccc2ccccc12)C(=O)N[C@H](C=O)Cc1c[nH]c2ccccc12 was read as Pol kappa inh 4.3%[19.4 µM].
Screening COC(=O)c1ccc(NC(=O)CSc2ncc3c(n2)-c2cc(Cl)ccc2N(Cc2ccccc2)S3(=O)=O)cc1 returned POLI inh 7.5%, FEN1 inhibitor -1.7%, POLB inh -21.0%, Pol kappa inh -13.4% and Pol eta inh -2.4%.
COc1ccc(OCCCn2c(CCNC(=O)C3CCCCC3)nc3ccccc32)cc1 was read as POLI inh -14.5%, FEN1 inhibitor 4.9% and Pol kappa inh -23.4%.
Screening O=C(Cc1ccc(-c2ccccc2)cc1)NO returned POLI inh 47.1%, FEN1 inhibitor 3.3% and Pol kappa inh -18.9%.
Screening O=c1cc(-c2ccsc2)oc2cc(-c3ccc4c(c3)OCO4)ccc12 returned POLI inh 20.3%, FEN1 inhibitor -6.8%, WRN helicase inh 25.1µM*, Pol kappa inh -2.2% and Pol eta inh inconclusive.
`Cc1cc(C)cc(N(CC(=O)NC2CC3CCC2C3)S(C)(=O)=O)c1` (configuration not stated) gave POLI inh 89.1µM*, FEN1 inhibitor 5.8%, POLB inh -1.0%, WRN helicase inh 12.0%, Pol kappa inh -8.2% and Pol eta inh 1.3%.
